Activity calls are given as the source filed them. Unless noted, how the calls were made is not given here.
Experiments:
[1] = compounds binding Alexa647 anti-His antibody – biochemical, small-molecule microarray, 635 nm fluorescence, artefact control for SMM control protein annotation, primary screen (AID 1128); details: higher = more signal;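 further: score merges feature fluorescence with signal-to-noise for each printed compound spot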
[2] = test system: Human papillomavirus type 1a E7 protein (residues 1-88); test: HPV1a E7 small-molecule binders, primary screen, biochemical, small-molecule microarray, residues 1-88, 635 nm (AID 1129); details: small-molecule microarray binding, fluorescence 635 nm; higher = more signal
[3] = target: Focal adhesion kinase 1 (Homo sapiens) (UniProt Q05397); test: PTK2 protein binding on printed compound slides – biochemical, small-molecule microarray, 635/667 nm fluorescence, BSA, DTT, primary screen (AID 1130); details: 635 nm fluorescence, higher = more signal;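 further: composite of spot emission at 667 nm and signal to noise over triplicate slides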
Sequence of Focal adhesion kinase 1 (Homo sapiens) (Q05397 whole entry, looked up): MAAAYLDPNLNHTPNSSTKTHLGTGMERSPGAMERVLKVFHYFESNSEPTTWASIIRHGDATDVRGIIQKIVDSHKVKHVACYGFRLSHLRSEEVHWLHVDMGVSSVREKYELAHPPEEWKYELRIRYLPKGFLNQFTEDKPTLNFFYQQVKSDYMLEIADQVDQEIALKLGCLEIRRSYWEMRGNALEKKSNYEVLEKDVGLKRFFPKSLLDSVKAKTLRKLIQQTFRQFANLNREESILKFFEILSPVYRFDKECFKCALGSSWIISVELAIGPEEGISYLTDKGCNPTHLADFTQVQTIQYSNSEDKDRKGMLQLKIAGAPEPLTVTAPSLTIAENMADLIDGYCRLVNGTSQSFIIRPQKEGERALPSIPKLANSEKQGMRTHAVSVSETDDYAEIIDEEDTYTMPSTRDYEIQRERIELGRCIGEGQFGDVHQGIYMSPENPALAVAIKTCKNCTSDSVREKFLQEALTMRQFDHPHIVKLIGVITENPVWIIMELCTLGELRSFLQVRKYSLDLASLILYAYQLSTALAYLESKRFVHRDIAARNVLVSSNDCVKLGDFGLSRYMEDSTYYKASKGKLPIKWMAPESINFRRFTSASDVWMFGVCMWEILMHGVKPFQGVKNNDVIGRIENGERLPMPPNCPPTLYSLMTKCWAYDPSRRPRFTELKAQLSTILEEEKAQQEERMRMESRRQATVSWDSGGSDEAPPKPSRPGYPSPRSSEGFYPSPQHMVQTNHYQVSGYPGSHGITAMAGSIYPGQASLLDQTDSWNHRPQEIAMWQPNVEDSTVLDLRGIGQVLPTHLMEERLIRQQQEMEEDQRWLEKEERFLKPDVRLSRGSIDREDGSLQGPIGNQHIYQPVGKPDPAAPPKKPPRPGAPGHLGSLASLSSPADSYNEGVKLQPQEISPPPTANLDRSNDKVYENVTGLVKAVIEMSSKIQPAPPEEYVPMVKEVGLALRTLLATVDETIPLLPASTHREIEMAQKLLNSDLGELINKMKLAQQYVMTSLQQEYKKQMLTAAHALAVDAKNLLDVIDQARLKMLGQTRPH

[4] = test system: Fibrinogen (Alexa647-labelled); test: Alexa647-fibrinogen binding to printed small molecules – biochemical, small-molecule microarray, 635/667 nm fluorescence, artefact control for SMM control-protein annotation, profiling panel (AID 1131); details: fibrinogen-A647 binding fluorescence, higher = more signal;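 further: z-score merges 667 nm fluorescence with per-spot signal-to-noise over triplicate slides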
[5] = target: Follistatin (Homo sapiens) (UniProt P19883); test: FST protein binding to printed compounds – biochemical, small-molecule microarray, 635/667 nm fluorescence, primary screen (AID 1132); details: 635 nm fluorescence, higher = more signal
Sequence of Follistatin (Homo sapiens) (P19883 whole entry, looked up): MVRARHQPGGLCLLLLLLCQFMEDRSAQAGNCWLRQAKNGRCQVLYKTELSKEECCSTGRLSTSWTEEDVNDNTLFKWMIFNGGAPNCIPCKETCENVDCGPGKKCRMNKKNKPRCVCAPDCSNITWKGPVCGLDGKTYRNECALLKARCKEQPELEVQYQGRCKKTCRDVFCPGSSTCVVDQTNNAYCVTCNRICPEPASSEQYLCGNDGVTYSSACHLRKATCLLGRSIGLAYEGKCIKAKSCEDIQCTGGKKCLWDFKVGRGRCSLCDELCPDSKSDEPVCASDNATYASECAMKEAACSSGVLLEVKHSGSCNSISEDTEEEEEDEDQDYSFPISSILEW

[6] = target: Fibroblast growth factor 2 (Homo sapiens) (UniProt P09038); test: basic fibroblast growth factor binding to printed compounds – biochemical, small-molecule microarray, 635/667 nm fluorescence, primary screen (AID 1133); details: FGF2, fluorescence 635/667, higher = more signal
Sequence of Fibroblast growth factor 2 (Homo sapiens) (P09038 whole entry, looked up): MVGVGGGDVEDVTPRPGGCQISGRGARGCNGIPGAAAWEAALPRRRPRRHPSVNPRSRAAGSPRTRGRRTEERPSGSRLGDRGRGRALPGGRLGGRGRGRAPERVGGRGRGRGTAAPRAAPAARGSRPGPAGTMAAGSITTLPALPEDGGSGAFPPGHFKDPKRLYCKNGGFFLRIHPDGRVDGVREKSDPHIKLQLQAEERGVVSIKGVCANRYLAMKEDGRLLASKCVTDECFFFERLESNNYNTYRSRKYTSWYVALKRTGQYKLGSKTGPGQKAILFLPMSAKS

[7] = JC-1 mitochondrial potential readout, lung cancer cells – cell-based, A549, JC-1 fluorescence, basal, 24 h, 100 nL, profiling panel (AID 1138); details: higher = more signal;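 further: A549 lung adenocarcinoma cells under basal conditions with no added stimulus; test concentration not given here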
[8] = test system: Lefty1; test: Lefty1 protein binding to printed compounds – biochemical, small-molecule microarray, 635/667 nm fluorescence, primary screen (AID 1139); details: fluorescence 635/667, higher = more signal
[9] = test system: wheat germ agglutinin (Triticum aestivum), Alexa647-labelled; test: Alexa647-WGA lectin binding to printed small molecules – biochemical, small-molecule microarray, 635/667 nm fluorescence, artefact control for SMM control-protein annotation, profiling panel (AID 1140); details: WGA-A647 binding, 635 nm fluorescence, higher = more signal;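 further: score merges 667 nm feature emission with signal to noise over triplicate slides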
[10] = target: Luciferin 4-monooxygenase (Photinus pyralis) (UniProt P08659); test: inhibition of purified Photinus pyralis luciferase – biochemical, luminescence, purified enzyme, 2006 set, primary screen (AID 1141); details: purified firefly luciferase, SteadyGlo luminescence, 30 min; higher = more signal, called active from +8 up or from −8 down;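 further: cell-free assay with purified firefly luciferase at 100 ng per well in PBS; test concentration not given here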
Sequence of Luciferin 4-monooxygenase (Photinus pyralis) (P08659 whole entry, looked up): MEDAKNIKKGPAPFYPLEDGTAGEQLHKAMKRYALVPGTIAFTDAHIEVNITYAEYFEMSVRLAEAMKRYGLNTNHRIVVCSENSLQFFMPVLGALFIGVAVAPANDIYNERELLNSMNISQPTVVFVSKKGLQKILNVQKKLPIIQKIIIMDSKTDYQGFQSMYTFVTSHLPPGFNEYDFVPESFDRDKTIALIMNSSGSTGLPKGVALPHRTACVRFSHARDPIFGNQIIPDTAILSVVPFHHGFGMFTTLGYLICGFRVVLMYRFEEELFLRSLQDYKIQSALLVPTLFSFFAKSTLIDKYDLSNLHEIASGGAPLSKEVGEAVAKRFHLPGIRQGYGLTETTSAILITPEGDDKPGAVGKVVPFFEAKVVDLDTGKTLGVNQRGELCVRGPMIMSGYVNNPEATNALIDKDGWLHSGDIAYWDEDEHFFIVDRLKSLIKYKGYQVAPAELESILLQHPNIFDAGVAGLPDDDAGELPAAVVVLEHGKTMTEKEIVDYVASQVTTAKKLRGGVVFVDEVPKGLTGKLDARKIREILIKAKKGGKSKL

[11] = test system: Wnt5a (protein binding on small-molecule microarray); test: small molecules binding Wnt5a protein – biophysical, small-molecule microarray, 635/667 nm fluorescence, primary screen (AID 1142); details: 635 nm fluorescence, higher = more signal;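 further: fluorescence read at 667 nm with signal to noise per printed feature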
[12] = ATP-based viability of Huh7 replicon cells – cell-based, CellTiter-Glo luminescence, basal, 48 h, cytotoxicity control for HCV replication inhibitor project, primary screen (AID 1143); details: higher = more signal, called active from +8 up or from −8 down;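 further: Huh7 hepatoma cells carrying a hepatitis C replication reporter with no stimulus; test concentration not given here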
[13] = Pseudomonas biofilm growth suppression – PAO1 strain, BacTiter-Glo luminescence, LB-PBS, primary screen (AID 1144); details: P. aeruginosa PAO1 biofilm, 12 h, higher = more signal
[14] = basal CRE-LacZ reporter activity in PC12 – cell-based, unstimulated, primary screen (AID 1145); details: no forskolin, luminescence, 4.5 h, higher = more signal, called active from +8 up or from −8 down
[15] = forskolin-driven CRE-LacZ activity in PC12 – cell-based, CRE-LacZ reporter, forskolin-stimulated, primary screen (AID 1146); details: luminescence, 4.5 h, higher = more signal, called active from +8 up or from −8 down;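 further: PC12 cells with 6xCRE LacZ reporter stimulated by forskolin 10 µM; beta-galactosidase reporter signal reflecting CREB driven transcription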
[16] = target: Streptavidin (Streptomyces avidinii) (UniProt P22629); test: compounds binding control protein streptavidin – biophysical, small-molecule microarray, 635/667 nm fluorescence, artefact control for SMM compound annotation, primary screen (AID 1147); details: higher = more signal;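 further: signal reflects streptavidin binding to arrayed compounds as a control protein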
Sequence of Streptavidin (Streptomyces avidinii) (P22629 whole entry, looked up): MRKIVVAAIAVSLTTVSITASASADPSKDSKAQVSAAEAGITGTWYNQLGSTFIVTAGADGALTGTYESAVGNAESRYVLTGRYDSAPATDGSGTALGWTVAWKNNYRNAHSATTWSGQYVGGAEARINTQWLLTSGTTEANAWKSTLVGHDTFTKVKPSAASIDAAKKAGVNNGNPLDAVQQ

[17] = probe aInhba binding on compound microarray – biochemical, small-molecule microarray, 635/667 nm fluorescence, primary screen (AID 1148); details: higher = more signal;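 further: score merges 667nm spot fluorescence with signal-to-noise for antibody binding to printed compounds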
[18] = target: Torsin-1A (Homo sapiens) (UniProt O14656); test: TOR1A wild-type binding on microarray – cell lysate, small-molecule microarray, lysate, 635/667 nm, primary screen (AID 1149); details: COS7 hTOR1A-WT lysate, 635 nm fluorescence, higher = more signal
Sequence of Torsin-1A (Homo sapiens) (O14656 whole entry, looked up): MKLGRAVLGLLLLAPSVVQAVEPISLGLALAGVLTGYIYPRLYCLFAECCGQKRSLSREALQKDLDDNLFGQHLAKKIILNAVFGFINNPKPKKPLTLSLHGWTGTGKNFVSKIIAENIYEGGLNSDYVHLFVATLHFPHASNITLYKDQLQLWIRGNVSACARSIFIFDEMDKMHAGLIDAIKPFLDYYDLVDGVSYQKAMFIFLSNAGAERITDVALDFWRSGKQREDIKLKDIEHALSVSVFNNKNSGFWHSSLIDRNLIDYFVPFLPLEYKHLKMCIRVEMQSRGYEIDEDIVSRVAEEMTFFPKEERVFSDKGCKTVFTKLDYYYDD

[19] = target: Torsin-1A (Homo sapiens) (UniProt O14656); test: torsin A mutant lysate binding on microarrays – cell lysate, small-molecule microarray, COS7 lysate, 635/667 nm fluorescence, primary screen (AID 1150); details: COS7 hTOR1A mutant lysate, 635 nm fluorescence, higher = more signal;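 further: score pools 667 nm emission and signal to noise measuring lysate protein binding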
[20] = test system: Sonic hedgehog protein (Shh); test: Sonic hedgehog microarray binding compounds – biochemical, small-molecule microarray, 635/667 nm fluorescence, primary screen (AID 1151); details: 635 nm fluorescence, higher = more signal;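 further: Shh protein binding to compounds spotted on small-molecule microarray slides; score combines spot fluorescence intensity with signal-to-noise across triplicate slides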

| SMILES | composite z-score [1] | composite z-score [2] | composite z-score [3] | composite z-score [4] | composite z-score [5] | composite z-score [6] | z-score [7] | composite z-score [8] | composite z-score [9] | z-score [10] | composite z-score [11] | z-score [12] | z-score [13] | z-score [14] | z-score [15] | composite z-score [16] | composite z-score [17] | composite z-score [18] | composite z-score [19] | composite z-score [20] |
| --- | --- | --- | --- | --- | --- | --- | --- | --- | --- | --- | --- | --- | --- | --- | --- | --- | --- | --- | --- | --- |
| CC(C)CON=C1C[C@@H](O)[C@@H](O)[C@@H]2[C@@H]3C(=O)N(C(C)(C)C)C(=O)[C@@H]3CC[C@@H]12 | -0.587 | -0.537 | -0.577 | -0.766 | 1.39 | 1.46 | -0.832 | 1.51 | -0.804 | 0.444 (inactive) | 0.167 | -2.95 (inactive) | -0.811 (inactive) | 1.7 (inactive) | 0.549 (inactive) | 0.0099 | -0.261 | 3.07 | 3.23 | 1.28 |
| C[C@@H]1CC[C@H]2C(=O)N3[C@@H](CC[C@@H](C)[C@@H]3c3ccc(Br)cc3)C(=O)N2[C@H]1c1ccc(Br)cc1 | 0.0399 | -0.0695 | -0.104 | 0.122 | 0.301 | 0.13 | 1.48 | 0.52 | -0.0219 | -0.199 (inactive) | 0.113 | -1.1 (inactive) | 1.21 (inactive) | 0.198 (inactive) | 0.929 (inactive) | 0.146 | -0.0719 | 1.05 | 0.626 | 0.233 |
| O=C(NN=C1C[C@@H](O)[C@@H](O)[C@@H]2[C@@H]3C(=O)N(Cc4ccc5c(c4)OCO5)C(=O)[C@@H]3CC[C@@H]12)OCc1ccccc1 | 0.921 | 0.0191 | 0.28 | 0.057 | -0.137 | -0.0806 | -0.734 | -0.257 | 0.227 | 1.02 (inactive) | -0.0565 | -3.46 (inactive) | 0.156 (inactive) | 1.06 (inactive) | 0.0698 (inactive) | 0.485 | -0.183 | 0.234 | -0.0136 | -0.806 |
| CC(CCC(=O)OC[C@H]1O[C@H](C#Cc2ccccc2)C=C[C@@H]1Oc1ccc(C)cc1)=NOC[C@@H](C)[C@H](OCc1ccccc1)C(C)C | 0.0009 | -0.849 | -0.502 | -1.36 | -0.554 | -0.625 | -0.197 | -0.295 | -0.726 | 1.03 (inactive) | -0.174 | -0.276 (inactive) | -0.193 (inactive) | -0.399 (inactive) | 0.778 (inactive) | -0.783 | -0.128 | -0.705 | -0.28 | 0.0623 |
| CCCCOC(OCCCC)C(O)CSc1ccc2ccccc2c1 (stereo not given) | 0.147 | 0.776 | 0.0661 | 0.329 | 0.586 | 0.296 | 0.428 | 0.489 | 0.264 | -0.842 (inactive) | 0.133 | -0.657 (inactive) | -0.315 (inactive) | 1.01 (inactive) | 0.257 (inactive) | 0.465 | -0.282 | 0.453 | -0.0078 | 0.789 |
